High-throughput results (PubChem)
TDP1 cell CPT = qHTS for Inhibitors of human tyrosyl-DNA phosphodiesterase 1 (TDP1): qHTS in cells in presence of CPT; Potency, µM (top dose mostly 46.2 µM), for the others: at the highest dose activity change, negative = growth inhibition, actives largely listed as inhibitors; chicken DT40 Tdp1-/-;hTDP1 cells + 20 nM CPT, ATP luminescence, 48 h; 12% of 420,000 active; note: potency is the fitted concentration of half-maximal effect; % is set by controls: 0 for no effect and ±100 for the full control effect; nearly all actives have a fitted effect of over 55% in size
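Chicken DT40 Tdp1-/- cells complemented with human TDP1, 400 cells/well, exposed to compounds plus 20 nM camptothecin for at least 48 h at 37 C; viability read as ATP content by CellTiter-Glo luminescence.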
SW480 rerep = A quantitative high throughput screen for small molecules that induce DNA re-replication in SW480 colon adenocarcinoma cells. Potency, µM (highest dose often 46.1 µM), inactives show at the top dose re-replication activation, usual class: activators. 1.8% of 340,000 active. SW480 DNA re-replication, Hoechst DNA content imaging, 48 h. AID 624297, 2012; note: potency is the fitted concentration of half-maximal effect; % of control where 0% means no effect; nearly all actives have a fitted effect of over 55% in size
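Cells (250 per well) received 23 nL compound or DMSO by pin tool and were kept 48 hr at 37 C, 5% CO2. Nuclei were then stained with Hoechst for 40 min and scanned for DNA content.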
DT40 TDP1 no CPT = qHTS for Inhibitors of human tyrosyl-DNA phosphodiesterase 1 (TDP1): qHTS in cells in absence of CPT. AID 686978, 2013. Potency, µM (highest dose often 46.2 µM), inactives show at the highest dose activity change, negative = growth inhibition, most hits filed as inhibitors. DT40 Tdp1-/- hTDP1 cells, no CPT, ATP luminescence, 48 h. 15% of 420,000 active; note: potency is the fitted concentration of half-maximal effect; % is set by controls: 0 for no effect and ±100 for the full control effect; nearly all actives have a fitted effect of over 55% in size
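No-CPT arm: Tdp1-/-;hTDP1 DT40 cells (400/well) plus compounds, incubated ≥48 hr at 37 °C. Readout CellTiter-Glo luminescence.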
IL1B secr inh = qHTS for Inhibitors of Inflammasome Signaling: IL-1-beta AlphaLISA Primary Screen. 4.7% of 360,000 active. activity change, % at 57.5 µM. THP-1 LPS/ATP IL-1B secretion, AlphaLISA, 16 h; hits give low values. AID 743279, 2014; in the data active = activity change below about -50%; inconclusive = mostly about -30% to -49%; note: % is set by controls: 0 for no effect and ±100 for the full control effect
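Secreted IL-1B measured by AlphaLISA bead assay after 16 h compound exposure of THP-1 cells; compounds (final up to 57.5 uM) added 1 h before LPS (250 ng/mL) and ATP (1.25 mM) stimulation; lower signal means less secretion.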
Chronic BCR inh = qHTS Assay to Find Inhibitors of Chronic Active B-Cell Receptor Signaling; ABC-DLBCL IkBa-CBG/CBR reporter, luminescence ratio, 4 h; Potency, µM (series often up to 46.1 µM), inactives show top-dose activity change, negative = inhibition, hits mostly inhibitors; 0.05% of 340,000 active; AID 493014, 2011; active = well fitted inhibition curve with a large enough effect in the signal ratio, with a control signal flat, not every such curve was filed as active; inconclusive = small, poorly fitted or top-dose-only effect, or effect the other way, or a change in a side signal; the % refers to the signal ratio;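 note: potency is the fitted concentration of half-maximal effect; plate controls were basal doxycycline-induced cells for no effect and cells given 10 µM MG132 for full effect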
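TMD8 ABC-DLBCL cells carrying doxycycline-inducible green luciferase fused to IkappaBalpha plus unfused red luciferase were exposed to compounds (up to 46 uM) for 4 hrs at 37C. Activity came from the overlap-corrected green/red luminescence ratio.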
MCF10A rereplic = A quantitative high throughput screen for small molecules that induce DNA re-replication in MCF 10a normal breast cells; MCF 10A DNA re-replication, Hoechst nuclear intensity, 48 h; Potency, µM (series often up to 46.1 µM), for the others: at the top dose activity, positive = re-replication, most hits filed as activators; 2.9% of 350,000 active; note: potency is the fitted concentration of half-maximal effect; % of control where 0% means no effect; nearly all actives have a fitted effect of over 50% in size
* marks the source's active call; other numbers are inactive results; ? = inconclusive; . = not tested or not shown; [ ] = dose if it differs, or a comment. Rows were chosen to be rich in hits. Some 19% of all compounds tested hit in one or more screens of this group. Unless noted, calls come from the whole dose curve; as a rule, active = well fitted curve in the direction sought with a large enough effect; inconclusive = small, poorly fitted or top-dose-only effect, or another doubt; inactive = no such curve, though single readings can be large; an effect the other way counts as inactive or inconclusive.

SMILES	TDP1 cell CPT	SW480 rerep	DT40 TDP1 no CPT	IL1B secr inh	Chronic BCR inh	MCF10A rereplic
C=CCNc1nc2cc(-c3ccccc3C)sc2c(=O)n1C	14.6µM*	.	10.3µM*	57.8	.	.
CC1CCN2c3ccccc3CC3(C(=O)OC(C)(C)OC3=O)C2C1 (centres undefined)	?	.	10µM*	.	.	.
CC1CCN(c2nnc(N3CCC(C)CC3)c3ccccc23)CC1	?	-5.5%	?	-1.7	4.8%	0.0%
COc1ccccc1Nc1ncc2c(n1)CCN(Cc1ccc(C)s1)C2	-5.6%	.	-10.3%	.	.	.
O=C(N/N=C/c1ccccn1)c1ccc(Br)cc1	20.6µM*	?	14.6µM*	-105.3*	?	?
COc1cc(/C=C/C(=O)OCC(=O)NCCc2ccc(S(N)(=O)=O)cc2)ccc1OCC#N	-2.9%	2.59µM*	1.1%	-8.9	-11.9%	?
Cc1cc(C)c2nc(SCC(=O)N3CC(=O)Nc4ccccc43)c(C#N)cc2c1	1.3µM*	1.3µM*	1.3µM*	43.9	?	0.82µM*
COCCNC(=O)c1cccc(OC2CCN(C(C)COc3ccccc3)CC2)c1 (centres undefined)	?	-34.1%	1.0%	0.0	-3.5%	1.84µM*
CCOC(=O)c1c(NC(=O)Cn2c(C)nc3ccccc32)sc2c1CCC2	20.6µM*	3.1%	11.6µM*	30.6	-3.4%	?
C=CCn1c(CSCc2ccccc2)nnc1SCC(=O)N1CCN(c2ccccc2)CC1	?	-79.4%	14.6µM*	0.0	?	-43.2%
O=C1C(Nc2ccccc2)=C(N2CCCCC2)C(=O)c2ccccc21	18.4µM*	-0.3%[9.22 µM]	9.2µM*	-3.1	?	?
CCOC(=O)c1ccc(N2C(=O)c3n[nH]c(-c4cccs4)c3C2c2ccc(OCC)cc2)cc1 (centres undefined)	29.1µM*	.	11.6µM*	.	.	.
COc1cc([N+](=O)[O-])ccc1-c1ccc(/C=C2\C(=O)ON=C2c2ccccc2)o1	11.6µM*	0.4%	9.2µM*	25.2	.	24.8%
COc1ccccc1Nc1nc(Cl)nc(Nc2ccccc2OC)n1	-0.2%	4.5%	?	0.0	?	?
CCOc1ccc(-c2nnc(N3CCOCC3)c3ccccc23)cc1	?	-7.9%	-24.6%	-18.3	?	-1.6%
COCCNC(=O)C1CCCN(C(=O)c2cc(C)n(C(C)(C)C)n2)CC1 (centres undefined)	10.4%	.	2.3%	15.5	.	.
Cc1ccc(-n2c(C)cc(C(=O)CSc3nncs3)c2C)cc1	10.3µM*	-1.6%	20.6µM*	-2.9	-6.7%	-1.9%
CCN(CC)CC(O)COCCC12CC3CC(CC(C3)C1)C2 (centres undefined)	?	?	?	-2.4	?	?
CCN(C(=O)COC(=O)c1oc2ccccc2c1C)c1c(N)n(Cc2ccccc2)c(=O)[nH]c1=O	?	3.7%	-4.9%	-1.9	0.3%	9.8%
COc1ccc(C2=NN(C(=O)CN3CCCC3)C(c3ccc(OC)cc3)C2)cc1 (centres undefined)	-12.6%	-29.0%	-28.7%	-62.3*	-2.9%	-11.3%
COc1cc([N+](=O)[O-])ccc1-c1ccc(C(=O)Nc2ccc(NC(C)=O)cc2)o1	?	-5.3%	?	9.5	5.1%	-2.8%
O=C(CN1CCCC1)NC(c1ccccc1)c1ccccc1	20.6µM*	-16.2%	16.4µM*	-1.2	2.8%	-2.1%
Cc1ccnc2nc(C(=O)OCC(=O)Nc3ccc([N+](=O)[O-])cc3Br)nn12	-9.4%	-5.4%	12.8%	-3.9	0.3%	-1.4%
CCCNC(=O)C1(C)CCN(C(=O)/C=C/c2ccccc2)C1 (centres undefined)	4.8%	.	0.1%	10.1	.	.
COc1cccc(CNCC(O)COc2ccc(C(=O)c3ccccc3)cc2)c1 (centres undefined)	?	-4.7%	-28.5%	-19.4	?	?
SMILES	TDP1 cell CPT	SW480 rerep	DT40 TDP1 no CPT	IL1B secr inh	Chronic BCR inh	MCF10A rereplic
O=C(NNc1ncc(C(F)(F)F)cc1Cl)c1ccc(Cl)c(Cl)c1	-2.1%	-17.3%	-1.8%	9.8	-1.9%	-3.8%
NC(=O)c1cccc(Nc2nc(C(N)C3CCCCC3)cs2)n1 (centres undefined)	?	.	?	-3.0	.	.
COc1ccc(C2=NC(C)(C)N(CC(=O)Nc3cccc(C)c3)C2=O)cc1	4.61µM*	.	3.66µM*	.	.	.
O=C(Cc1ccccc1)NO	-13.8%	.	-6.7%	.	.	.
Cc1noc(C)c1CSCC(=O)Nc1cc(Cl)ccc1N1CCCCC1	-26.0%	5.3%	?	?	?	?
CC(=O)NCCNc1nc(NCc2cccs2)nc2ccsc12	-2.9%	.	?	111.1	.	.
O=C(N=C1c2ccccc2CN1c1ccccc1)c1cccc([N+](=O)[O-])c1	-12.5%	-0.5%	11.6µM*	-4.1	?	-1.0%
Cc1ccc(NC(=O)CCn2nc(C)c3c(C)n(-c4ccccc4)nc3c2=O)cc1Cl	-11.5%	.	-8.0%	.	.	.
COc1ccc(N2C(=O)CS(=O)(=O)C23C(=O)N(Cc2ccc(F)cc2)c2ccc(C)cc23)cc1 (centres undefined)	?	.	14.6µM*	.	.	.
Clc1ccc(-c2ccc(-c3nn4c(-c5ccco5)nnc4s3)o2)cc1	?	24.0%	10.3µM*	-16.8	.	?
Cc1ccc(C(=O)O)cc1-c1ccc(/C=C2\SC(=O)N(CC(=O)Nc3ccccc3)C2=O)o1	15.2%	-26.0%	?	-0.4	7.6%	23.1µM*
COc1cccc(C2(C)NC(=O)N(CC(=O)c3cc(C)n(C4CC4)c3C)C2=O)c1 (centres undefined)	?	-4.0%	-20.2%	-0.3	-1.5%	-1.3%
O=C(O)c1cc(O)ccc1N=Nc1ccccc1	?	?	16.4µM*	?	?	23.1µM*
c1ccc2c(-c3nc(C4CCCCC4)no3)cc(-c3ccncc3)nc2c1	?	16.4%	23.1µM*	-16.8	?	?
O=C(c1ccco1)N1CCCN(Cc2cn[nH]c2-c2ccc(-c3ccccc3)cc2)CC1	-5.5%	-4.8%	?	-81.6*	1.4%	?
